Results reported in PubChem BioAssay (NCI).
About 79,000 compounds went through this panel and 15% of them were active in at least one assay; those are over-represented in the sample as a whole. A number with no mark means an inactive call. Active and inactive are the calls of the source. Cut-off read from the data, not from the text of the source: active = growth inhibition above about 70%; inactive = the rest.

Assays:
[1] = NCI Yeast Anticancer Drug Screen. Data for the rad50 strain (AID 155);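 note: 0% = growth of vehicle-only cultures of the same strain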; conditions: S. cerevisiae rad50 strain growth inhibition, active compounds read high
How it was run: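 Vehicle-treated cultures provide the reference for the growth inhibition reported for compound-exposed, repair-deficient yeast.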

[2] = NCI Yeast Anticancer Drug Screen. Data for the mec2-1 strain (AID 157); conditions: S. cerevisiae mec2-1 strain, active compounds read high
How it was run: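 Yeast mec2-1 mutant treated with compound. Readout: growth inhibition vs vehicle controls.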

[3] = NCI Yeast Anticancer Drug Screen. Data for the sgs1 mgt1 strain (AID 161);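 note: 0% = growth of cultures given vehicle only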; conditions: S. cerevisiae sgs1 mgt1 strain, active compounds read high
How it was run: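 Test agents were incubated with a DNA-repair-mutant yeast strain. Growth was then read and compared against vehicle-treated controls.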

[4] = NCI Yeast Anticancer Drug Screen. Data for the cln2 rad14 strain (AID 165);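 note: 0% = growth equal to vehicle treated cultures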; conditions: S. cerevisiae cln2 rad14 strain, active compounds read high
How it was run: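 cln2 rad14 yeast strain; compound exposure; growth inhibition read vs vehicle controls.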

[5] = NCI Yeast Anticancer Drug Screen. Data for the bub3 strain (AID 167); conditions: S. cerevisiae bub3 mutant strain, active compounds read high
How it was run: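 Mutant yeast screening strain plus compound; vehicle-treated cultures serve as the 0% inhibition reference.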

[6] = NCI Yeast Anticancer Drug Screen. Data for the mlh1 rad18 strain (AID 175); conditions: S. cerevisiae mlh1 rad18 strain growth inhibition, active compounds read high
How it was run: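 Yeast w/ defined DNA-repair lesions; compound exposure; growth vs vehicle controls → % inhibition.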

[7] = at 5.0 µM (retest, dose inferred, filed as 0.5)
[8] = at 50.0 µM (retest, dose inferred, filed as 5.0)

Row | SMILES | growth inhibition [1, 7] | growth inhibition [1, 8] | growth inhibition ([1]; at 50.0 µM) | growth inhibition [2, 7] | growth inhibition [2, 8] | growth inhibition ([2]; at 50.0 µM) | growth inhibition [3, 7] | growth inhibition [3, 8] | growth inhibition ([3]; at 50.0 µM) | growth inhibition [4, 7] | growth inhibition [4, 8] | growth inhibition ([4]; at 50.0 µM) | growth inhibition [5, 7] | growth inhibition [5, 8] | growth inhibition ([5]; at 50.0 µM) | growth inhibition [6, 7] | growth inhibition [6, 8] | growth inhibition ([6]; at 50.0 µM)
1 | BrCC(Br)Cc1ccc2c(c1)OCO2 (configuration not stated) | 5% | 30% | 20.8% | 2% | 25% | -7.35% | 3% | 60% | 49.4% | 6% | 21% | -21.6% | 14% | 39% | 4.7% | -1% | 84% (active) | 56.9%
2 | N=C1c2ccccc2-c2ccccc21 | 49% | 49% | 66% | 22% | 17% | 37.2% | 10% | 11% | 40.2% | 12% | 3% | 12.1% | 19% | 24% | 22.9% | 21% | 21% | 26.8%
3 | O=C(O)/C(Cl)=C(\Cl)C(=O)Nc1c(Cl)cccc1Cl | -9% | 7% | 19.1% | -3% | -7% | 51.1% | -13% | 6% | 38.2% | 1% | 5% | 36.4% | 3% | 2% | 29.2% | 19% | 2% | 16.1%
4 | COc1ccc(OC)c(CC(Cl)(C#N)C#N)c1 | 33% | 99% (active) | 98.2% (active) | 48% | 100% (active) | 99.8% (active) | 48% | 99% (active) | 99.7% (active) | 20% | 99% (active) | 99% (active) | 34% | 99% (active) | 99.8% (active) | 61% | 99% (active) | 99.6% (active)
5 | CC1CCC2(NC1)OC1CC3[C@@H]4CC=C5C=CCC[C@]5(C)C4CC[C@]3(C)C1C2C (some centres not stated) | -16% | 97% (active) | 90.8% (active) | 4% | 99% (active) | 93.1% (active) | -4% | 98% (active) | 91.6% (active) | 6% | 97% (active) | 90.9% (active) | -33% | 98% (active) | 90.8% (active) | -10% | 97% (active) | 89.1% (active)
6 | COc1ccc(CSC2=C(C#N)C(=O)NC3(CCCCC3)S2)cc1 | 23% | 11% | 3.6% | -1% | 4% | 2.25% | 23% | 14% | 6.2% | -1% | 16% | 28.5% | 6% | 6% | -13.2% | 18% | -2% | 7.75%
7 | CC(CCC(=O)O)(c1cc(Br)c(O)c(Br)c1)c1cc(Br)c(O)c(Br)c1 | 19% | 91% (active) | 90.8% (active) | -1% | 72% (active) | 90% (active) | -2% | 75% (active) | 81.5% (active) | -16% | 75% (active) | 92.4% (active) | -3% | 78% (active) | 88.6% (active) | -14% | 87% (active) | 90.4% (active)
8 | CNCCCNc1c2cc(OC)ccc2nc2cccc([N+](=O)[O-])c12 | 9% | 96% (active) | 82.8% (active) | -10% | 97% (active) | 88.2% (active) | 49% | 94% (active) | 78.3% (active) | 41% | 98% (active) | 85.3% (active) | -31% | 52% | 55.5% | 41% | 97% (active) | 78.6% (active)
9 | CC/C=C\C/C=C\C/C=C\CCCCCCCC(=O)OCC(O)CO (configuration not stated) | 0% | 4% | 22.9% | 0% | 37% | 88.1% (active) | 0% | 48% | 86.8% (active) | 1% | 10% | 42.9% | -2% | 83% (active) | 53.4% | 2% | 24% | 52.5%
10 | O=[N+]([O-])c1ccc2nc(-c3ccccn3)[nH]c2c1 | -2% | 27% | 86.3% (active) | 1% | 5% | 87% (active) | -13% | 17% | 73.6% (active) | -12% | -3% | 77.3% (active) | -25% | 16% | 88.6% (active) | -38% | 42% | 88.5% (active)
11 | O=c1[nH]c2c([N+](=O)[O-])cc(Cl)cc2nc1/C=C(\O)c1ccccn1 | 8% | 61% | 51.8% | -1% | 26% | 5.8% | 7% | 41% | 49.2% | 4% | 52% | 37% | 14% | 27% | 12.1% | 11% | 46% | 79.2% (active)
12 | CC(C)(O)[C@H](CCO)O[Si](c1ccccc1)(c1ccccc1)C(C)(C)C | 26% | 97% (active) | 98.3% (active) | 18% | 98% (active) | 92% (active) | 13% | 97% (active) | 98.2% (active) | 17% | 97% (active) | 97.5% (active) | 4% | 98% (active) | 98.5% (active) | 23% | 97% (active) | 98.6% (active)
13 | Oc1ccc(C2CCCCC2)cc1 | 1% | 59% | 85.5% (active) | -4% | 51% | 79.5% (active) | -10% | 54% | 95.3% (active) | -4% | 37% | 5.7% | -4% | 62% | 48.6% | 0% | 40% | 93.8% (active)
14 | CC1(C)CNCC(C)(OCc2ccccc2)C(=O)NC(C)(C)CNCC(C)(OCc2ccccc2)C(=O)N1 (configuration not stated) | -6% | -19% | -1.9% | -15% | -8% | -3.4% | -8% | 7% | -20.9% | -15% | -5% | 31.5% | -10% | 3% | -68.2% | -10% | 6% | -10.4%
15 | CN(C)c1ccccc1[CH2][Ga]([Cl])[CH2]c1ccccc1N(C)C | 15% | 96% (active) | 88.9% (active) | -1% | 98% (active) | 92.6% (active) | 13% | 51% | 90.8% (active) | 16% | 98% (active) | 90.3% (active) | 9% | 97% (active) | 91.3% (active) | 26% | 98% (active) | 89.2% (active)
16 | O=[N+]([O-])c1cccc(C=Nc2ccccc2O)c1 | 22% | 34% | 63.1% | 12% | 31% | 41.8% | 13% | 35% | 52.7% | -4% | 7% | 17.6% | 23% | 82% (active) | 76% (active) | 24% | 48% | 70.8% (active)
17 | CC(C)=CCc1c2c(c(O)c3c(=O)c(-c4ccc(O)cc4O)coc13)C=CC(C)(C)O2 | -20% | 95% (active) | 83.2% (active) | -13% | 97% (active) | 86% (active) | -11% | 95% (active) | 85.9% (active) | 15% | 97% (active) | 83.2% (active) | 26% | 96% (active) | 81.2% (active) | 7% | 95% (active) | 84.7% (active)
18 | CCN(CC)CCCCCCNc1cc(Cl)cc2cccnc12 | 18% | 71% (active) | 91.6% (active) | 14% | 64% | 89.9% (active) | 28% | 94% (active) | 97.5% (active) | 26% | 68% | 97% (active) | 42% | 79% (active) | 85.4% (active) | 27% | 84% (active) | 97.5% (active)
19 | COc1nc2c(ccn2C2OC(COC(C)=O)C(OC(C)=O)C(OC(C)=O)C2OC(C)=O)c(=O)n1C (configuration not stated) | 2% | -2% | 15.2% | 1% | -4% | 14.8% | -5% | -5% | 4.45% | -2% | -3% | 2.35% | -2% | -8% | -5.9% | 1% | -2% | 2.15%
